Screen size: about 71,000 compounds; about 180 (0.25%) were called active. The call rests on the fitted dose curve; in most records, active means well fitted curve in the direction sought with a large enough effect; inconclusive means small, poorly fitted or top-dose-only effect; inactive means flat fitted curve, though single readings scatter. Many of the other results were omitted from the sample, so actives are more common in it than they were.
Tested on: DNA polymerase III holoenzyme (E. coli)
Test: qHTS Assay for Inhibitors of DNA Polymerase III Holoenzyme System
Conditions: reconstituted DNA polymerase III holoenzyme replication, biochemical; series mostly up to 57.1 µM; activity change, negative = inhibition: at the top concentration
Procedure: NIH Molecular Libraries Screening Centers Network [MLSCN]
NIH Chemical Genomics Center [NCGC]
Assay Provider: Charles McHenry, University of Colorado
E. coli DNA polymerase III holoenzyme complex was assayed for DNA production by fluorescent detection of the double-stranded DNA product with PicoGreen dye. The holoenzyme complex was reconstituted from the following purified protein components: DNA Polymerase III, beta subunit processivity factor, SSB single-stranded DNA binding protein, and Primase. Single-stranded, circular M13Gori was used as a substrate with dNTPs and NTPs also supplied to the substrate reagent. Compounds from the NCGC collection were incubated with the holoenzyme mixture for 15 min at room temperature to allow binding to occur, and then the reaction was started by the addition of substrate. After 30 min incubation at room temperature, PicoGreen solution containing EDTA was added to stop the reaction and to visualize the double-stranded DNA produced. Reaction progress was measured in a ViewLux CCD imager in fluorescence intensity mode by using 480 nm excitation and 540 nm emission filter set.
NCGC Assay Protocol Summary:
Buffer. 50 mM Hepes-KOH, pH 7.5, 5 % Glycerol, 0.02% NP40, 30 mM potassium;
glutamate, 1.5 mM Magnesium Acetate, 16 uM TCEP.
Buffer in columns 3 and 4 as negative control (no enzyme).
Substrate solution: 5 uM each dATP, dGTP, dCTP and TTP, 50 uM each GTP, CTP, UTP and 200 uM ATP, 1.4 nM M13gori (final concentrations).
Enzyme: 154 nM SSB, 2 nM Primase, 1 nM Beta, 0.35 nM Pol III (final concentrations).
PicoGreen/EDTA: 10 mM Tris-HCl, 10 mM EDTA, 5 uM PicoGreen (final concentrations).
Control titration: ChemBridge 5805060 (from 10 mM, then 1:2, in duplicate) was pin-transferred to upper half of column 2.
Three uL of holoenzyme mixture were dispensed to 1536-well Greiner black solid bottom plates. Compounds and controls (23 nL) were transferred via Kalypsys PinTool. The plates were incubated for 15 min at room temperature, and then 1 uL of substrate solution was added to start the reaction. After room temperature incubation for 35 minutes, 1 uL of PicoGreen solution was added to each well and the plates were read 480 nm excitation and 540 nm emission using ViewLux (Perkin-Elmer) High-throughput CCD imager and fluorescence protocol settings.
Keywords: NIH Roadmap, MLSCN, MLI, MLSMR, qHTS, NCGC, DNA Polymerase III, DNAPol3, DNAPoly3, DNA replication targets
On the % scale 0 is the no-effect control and ±100 the full control effect.

Activity change, negative = inhibition, inactive:
COC(=O)C1(C)C=CCN1C(=O)c1ccccc1 (stereo not given) -2.1%
CCOc1ccc(NC(=O)CCC(=O)n2nc(C)cc2C)cc1 -2.9%
Cc1cn(C2C=CC(CO)O2)c(=O)[nH]c1=O (stereo not given) 0%
Cc1cc(Nc2ccc(Br)cc2F)n2ncnc2n1 -4.2%
Cc1cc(C)nc(SCc2ccccc2C#N)n1 -13.8%
CCOc1ccc(-c2nnc3ccc(SC)nn23)cc1 -4.6%
O=C(CSc1nnc(-c2ccncc2)n1C1CCCCC1)Nc1ccccc1 -3%
Cc1ccc(S(=O)(=O)Nc2ccccc2CNc2c(C)n(C)n(-c3ccccc3)c2=O)cc1 -1.6%
Oc1ccccc1CNCc1ccccc1O -9.4% [at 11.4 µM]
CCCCNC(=O)CSc1nnc(-c2ccco2)n1C 8.1%
COc1ccc2[nH]cc(CCNc3cc(-c4ccccc4CN(C)C)ncn3)c2c1 -2.7%
Clc1ccc(C=Nc2ccc3c(c2)Cc2ccccc2-3)c(Cl)c1 -10.3% [at 11.4 µM]
CCCCCCc1ccc(O)cc1O 0.2%
Oc1ccc(Cn2cc[nH]c2=S)cc1 -0.6%
COc1cccc(-c2cc3nc4c(c(N5CCC6(CC5)OCCO6)n3n2)CCCC4)c1 -4.6%
CC(C)C[C@H](NC(=O)NCCc1ccc(Cl)cc1)C(=O)O 0.4%
O=C(Oc1ccc2c(c1)CN(Cc1ccccc1)CO2)c1ccccc1 -3% [at 11.4 µM]
COc1ccccc1NC(=O)C1=C(C)Nc2nnnn2C1c1cccc(Br)c1 (stereo not given) -0.8%
CCOc1ccccc1C1C(C(=O)OC)=CN(C)C=C1C(=O)OC -3.1%
COC(=O)C1=C(C)N(C)C(C)=C(C(=O)OC)C1c1cccc(Br)c1 2.8%
O=C1c2cccc3cccc(c23)N1CN1CCN(c2ccccn2)CC1 -6.4%
COc1ccccc1-c1c(C)nn2c(C)c(C(C)=O)cnc12 -6.3%
NS(=O)(=O)c1cc(C(=O)O)c(Cl)c([N+](=O)[O-])c1Cl -10.9% [at 11.4 µM]
COc1ccccc1N1CCN(C(=O)Cn2nnc(-c3cccs3)n2)CC1 -2.6%
CC(C)C[C@@H](CC(=O)N[C@@H](CCC(=O)O)CC(=O)O)NC(=O)[C@@H]1CCCC[C@H]1NC(=O)C[C@@H](NC(=O)C[C@H](CO)NC(=O)[C@@H]1CCCC[C@H]1N)C(C)C -7.3%
CCOc1ccc(CCNC(=O)C2CCN(c3ccc(N4CCOCC4)nn3)CC2)cc1OCC -4.2%
Cc1ccc(N2C(=O)c3oc4ccccc4c(=O)c3C2c2cccnc2)nc1 (stereo not given) -4.1%
COc1ccc(OCC(=O)N2CCN(C(=O)c3cccs3)CC2)cc1 -3.6%
Cc1ccccc1C(=O)O 1.3%
O=C1N(Cc2ccc3c(c2)OCO3)c2ccccc2C1(O)c1c[nH]c2ccccc12 (stereo not given) 5.2%
O=C(Nc1ccccc1C(=O)N1CCOCC1)C1CCC(=O)N1C1CCCC1 (stereo not given) -7.4%
C/C=C1\C(=O)C[C@@H]2[C@@H]3CCC4=CC(=O)CC[C@@]4(C)[C@H]3CC[C@@]12C -6.3%
COc1ccccc1CNc1ncncc1-c1cccnc1 -5.7%
CC(C)C[C@@H](CC(=O)N[C@@H](CCC(=O)O)CC(=O)O)NC(=O)[C@@H]1CCCC[C@H]1NC(=O)C[C@@H](NC(=O)C[C@H](Cc1c[nH]c2ccccc12)NC(=O)[C@@H]1CCCC[C@H]1N)C(C)C 1.5%
CCOC(=O)c1nnn(CC(=O)Nc2cccc(F)c2)c1C(=O)OCC -1%
CCc1nnc(NS(=O)(=O)c2ccc(NS(=O)(=O)c3ccccc3)cc2)s1 -14.1%
O=C1CN(C(=O)COC(=O)C2CC(=O)N(Cc3ccco3)C2)c2ccccc2N1 (stereo not given) -5.6%
CSc1ccc(S(=O)(=O)NCc2ccc(Cl)cc2)cc1 2.9%
COc1ccccc1N1CCN(Cc2ccc(OC)c3ccccc23)CC1 -5.3%
CCNC(=S)NCC 9.5%
COc1ccc2oc(=O)c(C(=O)O)cc2c1 0.4%
CCCC(=O)Nc1c(O)c2ccccc2[nH]c1=O 1.8%

Potency, active:
O=C(O)/C(=C/c1c(C(=O)O)[nH]c2cc(Cl)cc(Cl)c12)c1ccccc1 31.6 µM
C/C(=C\c1ccco1)C1Nc2cccc3cccc(c23)N1 3.16 µM
O=C1C(c2[nH]c3ccccc3c2O)=Nc2ccccc21 3.98 µM
